This is an account of results in PubChem BioAssay.

The source made the active and inactive calls.

A short description of assay [1]: compound effects on lung adenocarcinoma cell viability – A549, calcein-AM fluorescence, 48 h, basal, profiling panel (AID 1162). The following applies: higher = more signal.
A short description of assay [2]: compound effects on differentiated 3T3-L1 adipocyte viability – cell-based, 3T3-L1 adipocytes, calcein-AM fluorescence, 48 h, basal, profiling panel (AID 1163). The following applies: 3T3-L1 adipocytes viability, higher = more signal.
A short description of assay [3]: compound effects on hepatocellular carcinoma cell viability – HepG2, calcein-AM fluorescence, 48 h, basal, profiling panel (AID 1164). Particulars: higher = more signal.
Assay [4] can be described thus: compound effects on multiple myeloma cell viability – MM1S, calcein-AM fluorescence, 48 h, basal, profiling panel (AID 1165).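 Also: viability of MM1S multiple myeloma cells under basal unstimulated conditions.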 The following applies: higher = more signal.
Assay [5] in a line: calcein-AM signal in unstimulated myeloma cells – cell-based, calcein-AM fluorescence, 48 h, PK04 Diversity Set, profiling panel (AID 1166).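 Also: cells grown under basal conditions without added stimulus.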 The following applies: RPMI8226 myeloma viability, higher = more signal.
Assay [6] in a line: JC-1 mitochondrial signal, unstimulated HepG2 cells – cell-based, JC-1 fluorescence, 24 h, 100 nL compound, profiling panel (AID 1167). Particulars: HepG2 mitochondrial potential, higher = more signal.
Assay [7] is described as follows: JC-1 mitochondrial signal, unstimulated adipocytes – cell-based, JC-1 fluorescence, 3T3-L1 adipocytes, 24 h, 100 nL compound, profiling panel (AID 1168). The following applies: JC-1 mitochondrial fluorescence, higher = more signal, called active from +8 up or from −8 down.
A short description of assay [8]: JC-1 mitochondrial signal, unstimulated myeloma cells – cell-based, JC-1 fluorescence, RPMI8226, 24 h, 100 nL compound, profiling panel (AID 1169). Particulars: JC-1 mitochondrial potential fluorescence, higher = more signal.
Assay [9] in a line: JC-1 mitochondrial signal, unstimulated MM1S myeloma – cell-based, JC-1 fluorescence, 24 h, 100 nL compound, profiling panel (AID 1170). Particulars: MM1S mitochondrial potential, higher = more signal.
Assay [10] is described as follows: resazurin metabolic signal in A549 cells – cell-based, resazurin fluorescence, 24 h, PK04 Diversity Set, profiling panel (AID 1171). Particulars: A549 viability, higher = more signal, called active from +8 up or from −8 down. A general note: Alamar Blue is a resazurin reagent that responds to reducing activity.
Also: test concentration not given here.

As for `CCOC(=O)C1=CCC(c2cc3ccccc3[nH]2)NC1` (stereo not given), the z-score in [1] was -0.35; in assay [2], -0.709; in [3], 1.08; in [4], 1.13; in [5], 0.255; in [6], 0.4. The z-score in assay [7] was 1.17 (inactive); in assay [8], -0.0143; in assay [9], -1.26; in assay [10], -0.412 (inactive).
As for `COc1ccc(O[C@H]2C=C[C@@H](c3ccccc3)O[C@@H]2COC(=O)CCC(C)=NOC(C)CN2CCCCc3nc(C)c(C)cc32)cc1` (stereo not given in full), the z-score is -0.294 in assay [1]; -0.471 in [2]; 0.197 in [3]; -1.35 in assay [4]; -0.666 in assay [5]; 0.775 in [6]. Also, the z-score is -0.313 (inactive) in assay [7], -0.508 in assay [8], -0.903 in assay [9] and 1.61 (inactive) in [10].
Turning to `CCc1cc2c(nc1CC)CCN(CCC(C)=NOC[C@@H](O)[C@H]1O[C@@H]3OC(C)(C)O[C@@H]3[C@H]1O)C2`, the z-score was 0.719 in [1]; 0.879 in [2]; 1.09 in assay [3]; -1.1 in [4]; -0.531 in assay [5]; 0.244 in assay [6]. In addition, the z-score in assay [7] was -1.1 (inactive); in [8], 0.527; in [9] it was -0.162; in [10], -0.0919 (inactive).
Consider `COCCOC(=O)N1C(=O)[C@@]2(c3cc(C#Cc4ccc(OC)cc4)ccc31)[C@H](C(=O)N1CCN(c3ncccn3)CC1)[C@H]1C(=O)O[C@H](c3ccccc3)[C@H](c3ccccc3)N1[C@@H]2c1ccc(OCCO)cc1`, for which the z-score in assay [1] is -0.758; in assay [2] it was 0.717; in assay [3] it was 0.0264; in assay [4], -1.01; in [5], 0.581; in [6], 0.331. Besides, the z-score in assay [7] is 3.91 (inactive); in [8], -0.453; in assay [9] it was -0.885; in [10], -0.212 (inactive).
In the case of `CO[C@H]1COC(=O)CC=C[C@H](C)[C@@H](NS(=O)(=O)c2ccc(C)cc2)COC(=O)CC=C[C@@H]1C`, the z-score in [1] is 0.368; in [2] it was 0.902; in assay [3], 0.605; in assay [4] it was -0.204; in assay [5] it was 0.15; in [6], -0.0318. The z-score in assay [7] was -1.58 (inactive); in assay [8] it was 0.0791; in [9] it was -1.17; in assay [10], -0.0226 (inactive).
With `C=C(COC)/C(=C/C[C@H](OC(=O)c1ccncc1)c1ccc(CO)o1)c1cc(C(=O)OC)ccc1OC`, the z-score was -1.2 in assay [1]; -0.256 in [2]; -0.981 in assay [3]; -0.43 in assay [4]; -0.111 in assay [5]; -0.47 in assay [6]. Moreover, the z-score in assay [7] is -1.01 (inactive); in [8], 0.126; in assay [9], 0.00652; in assay [10] it was 0.451 (inactive).
In the case of `COc1ccc(O[C@H]2C=C[C@@H](c3ccccc3)O[C@@H]2COC(=O)CCC(C)=NOCC[C@@H]2C=C[C@H](OC(C)=O)[C@@H](COC(C)=O)O2)cc1`, the z-score is -0.284 in [1]; -0.699 in [2]; -0.1 in assay [3]; -0.919 in assay [4]; -0.112 in assay [5]; -0.359 in assay [6]. The z-score in assay [7] was 0.0763 (inactive); in assay [8], -0.55; in assay [9], -0.522; in [10] it was 0.369 (inactive).
In the case of `C[C@H](c1ccccc1)N1C(=O)[C@H]2[C@@H]3C(=CC[C@H]2C1=O)C(=O)[C@H]1O[C@H]1[C@H]3O`, the z-score in [1] is -1.86; in [2], 0.265; in assay [3], -4.46; in assay [4], -3.11; in assay [5], -3.94; in assay [6], 1.02. Further, the z-score in assay [7] was 1.02 (inactive); in [8], -1.03; in assay [9] it was -2.92; in assay [10] it was -2.16 (inactive).
Regarding `COc1ccc(O[C@H]2C=C[C@@H](c3ccccc3)O[C@@H]2COC(=O)CCC(C)=NO[C@H](C)c2cn([C@@H]3COC[C@H]3O)nn2)cc1`, the z-score in assay [1] was -1.24; in assay [2] it was -0.547; in [3], -1.22; in [4], -0.913; in [5], -1.22; in assay [6], -1.63. Also, the z-score in assay [7] was -1.03 (inactive); in assay [8], 0.923; in assay [9] it was -1.25; in assay [10] it was 1.47 (inactive).
Consider `CC(C)[C@H](NC(=O)OC(C)(C)C)[C@@H](O)CC(=O)OC(C)(C)C`, for which the z-score in assay [1] was 0.403; in assay [2] it was 1.24; in assay [3], 0.026; in assay [4], 0.793; in assay [5], -0.229; in [6], 0.251. Further, the z-score was -0.689 (inactive) in assay [7], 0.62 in assay [8], 1.06 in assay [9] and -1.54 (inactive) in [10].
`CC(CCC(=O)OC[C@H]1O[C@H](C#Cc2ccccc2)C=C[C@@H]1Oc1ccc(C)cc1)=NO[C@@H](C)c1cn([C@H](CO)Cc2ccccc2)nn1`: the z-score in assay [1] is -0.487; in assay [2], 0.725; in assay [3] it was -0.982; in assay [4], -0.622; in assay [5], -2.17; in [6] it was 0.453. For the same compound, the z-score in [7] was -0.346 (inactive); in assay [8], 0.496; in [9], -0.0262; in assay [10], 0.555 (inactive).
Turning to `CCCC=C(CCC)[C@@H](NC(=O)c1ccc(-c2ccccc2)cc1)c1ccc(C(=O)OC)cc1`, the z-score in assay [1] was -1.34; in [2], -1.51; in assay [3] it was -0.166; in assay [4], -0.116; in assay [5], -1.62; in assay [6], -3.18. Moreover, the z-score in assay [7] was 0.393 (inactive); in [8] it was -0.834; in assay [9] it was -1.29; in assay [10], 0.747 (inactive).
As for `COC(=O)[C@H](C)NC(=O)CCC1CC(OC(=O)NCCc2ccc(F)cc2)CC2(CCCC(COC(=O)NCC(c3ccccc3)c3ccccc3)O2)O1` (stereo not given in full), the z-score is -0.0262 in assay [1]; -1 in [2]; -0.972 in [3]; -3.44 in assay [4]; -3.43 in assay [5]; -0.727 in assay [6]. The z-score in assay [7] was 1.18 (inactive); in [8], -0.379; in [9], -1.37; in assay [10] it was 3.22 (inactive).
As to `COc1ccc(OC[C@H]2Cc3c(-c4ccccc4)nc4c(c3CO2)CN(CCOc2ccccc2)CC4)cc1`, the z-score in assay [1] was 0.823; in assay [2], 1.04; in [3] it was 0.562; in [4], -2.69; in assay [5], -1.81; in assay [6] it was 3.51. The z-score was 0.367 (inactive) in [7], -0.177 in [8], 0.656 in assay [9] and -0.634 (inactive) in [10].
In the case of `COC(=O)C1=CCC(c2cccc(Cl)c2)O1` (stereo not given), the z-score is -0.787 in [1]; -0.0098 in [2]; -1.14 in assay [3]; 0.233 in [4]; -0.783 in assay [5]; -0.549 in assay [6]. Besides, the z-score is 0.00619 (inactive) in assay [7], -0.757 in [8], -0.428 in assay [9] and 0.107 (inactive) in assay [10].
